The nature of assay [1]: qHTS RealTime-Glo MT Cell Viability Assay in HEK293 cells - 0 hour (AID 1224880). Note: top concentration of the series differs between compounds; nearly all actives have a fitted effect of over 45% in size. In a few lines:
(§1)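 Nonlytic bioluminescent viability monitoring. HEK293 at 600 cells/well with reagent; 5 h settle; compound transfer by pintool; plates held at 37 C and read at set time points.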

The nature of assay [2]: A CellTox Green Cytotoxicity Assay to monitor cytotoxicity in HEK293 cells - 32 hour (AID 1224881). Note: nearly all actives have a fitted effect of over 40% in size. Note: potency is the fitted concentration of half-maximal effect. A digest of the protocol:
(§2)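 Cytotoxicity was tracked continuously in HEK293 cells by a DNA-binding dye excluded from viable cells. Compounds were transferred in DMSO 5 h after seeding; fluorescence was recorded at intervals up to 40 h.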

A short description of assay [3]: A CellTox Green Cytotoxicity Assay to monitor cytotoxicity in HepG2 cells - 0 hour (AID 1224882). Note: nearly all actives have a fitted effect of over 35% in size. A digest of the protocol: (§3)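 Real-time, homogeneous cytotoxicity readout: dead-cell DNA staining by CellTox Green in HepG2 monolayers, fluorescence measured at timed intervals up to 40 h of continuous compound exposure.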
Assay [4] is described as follows: A CellTox Green Cytotoxicity Assay to monitor cytotoxicity in HEK293 cells - 8 hour (AID 1224884). Note: nearly all actives have a fitted effect of over 35% in size. A digest of the protocol: as §2
Assay [5] can be described thus: qHTS RealTime-Glo MT Cell Viability Assay in HepG2 cells - 16 hour (AID 1224885). Note: nearly all actives have a fitted effect of over 50% in size. In a few lines:
(§4)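 HepG2 cells (600/well) were dispensed with RealTime-Glo reagents, incubated 5 h at 37 °C, then treated with compounds in DMSO for up to 40 h. Nonlytic NanoLuc luminescence reflecting viable cells was read at each stated time point.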

The nature of assay [6]: qHTS RealTime-Glo MT Cell Viability Assay in HEK293 cells - 24 hour (AID 1224886). Note: top concentration of the series differs between compounds; nearly all actives have a fitted effect of over 50% in size. A digest of the protocol:
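HEK293 cells seeded with NanoLuc/prosubstrate reagent, rested 5 h at 37 C, then dosed and kept at 37 C up to 40 h. Nonlytic real-time luminescence from viable cells read at 0, 8, 16, 24, 32 and 40 h.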

Assay [7] in a line: qHTS RealTime-Glo MT Cell Viability Assay in HEK293 cells - 8 hour (AID 1224887). Note: top concentration of the series differs between compounds; nearly all actives have a fitted effect of over 50% in size. A digest of the protocol:
as §1

A short description of assay [8]: A CellTox Green Cytotoxicity Assay to monitor cytotoxicity in HEK293 cells - 16 hour (AID 1224888). Note: nearly all actives have a fitted effect of over 35% in size. A digest of the protocol: as §2
A short description of assay [9]: qHTS RealTime-Glo MT Cell Viability Assay in HepG2 cells - 0 hour (AID 1224889). Note: nearly all actives have a fitted effect of over 50% in size. A digest of the protocol:
as §4

Assay [10] is described as follows: A CellTox Green Cytotoxicity Assay to monitor cytotoxicity in HepG2 cells - 8 hour (AID 1224890). Note: nearly all actives have a fitted effect of over 45% in size. In a few lines:
as §3

A short description of assay [11]: qHTS assay to identify small molecule antagonists of the estrogen receptor alpha (ER-alpha) signaling pathway using the BG1 cell line in the presence of 0.1 nM 17-beta-estradiol - cell viability counter screen (AID 1259241). Note: nearly all actives have a fitted effect of over 40% in size. A digest of the protocol:
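VM7Luc4E2 cells (endogenous full-length ER-alpha, 4xERE-luciferase), cultured 5 days in charcoal-stripped serum, exposed to compounds with 0.1 nM 17beta-estradiol (final) for 22 hr at 37C. Viability read in same wells as live-cell protease fluorescence after 30 min.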

Assay [12] is described as follows: qHTS assay to identify small molecule antagonists of the androgen receptor (AR) signaling pathway using the MDA cell line in the presence of 0.5 nM R1881 - cell viability counter screen (AID 1259242). Note: nearly all actives have a fitted effect of over 45% in size. In a few lines:
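Cytotoxicity toward MDA-kb2 cells is measured by CellTiter-Fluor live-cell protease fluorescence after 16 hr compound exposure at 37C in the presence of 0.5 nM R1881 stimulator.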

Assay [13] addresses Estrogen receptor (Homo sapiens) (UniProt P03372). In words: qHTS assay to identify small molecule antagonists of the estrogen receptor alpha (ER-alpha) signaling pathway using the BG1 cell line in the presence of 0.1 nM 17-beta-estradiol (AID 1259244). Note: nearly all actives have a fitted effect of over 50% in size. In a few lines: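 After 5 days in hormone-depleted medium (charcoal-stripped serum, no phenol red), VM7Luc4E2 cells were seeded, incubated 24 h, then co-treated with compound and 0.1 nM (final) estradiol for 22 h before luminescence detection.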

Assay [14] is described as follows: qHTS assay to identify small molecule HDAC inhibitors - cell viability counter screen (AID 1259365). A digest of the protocol:
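Wild-type HCT-116 cells, 1,500/well, cultured overnight, then compound-treated 2 h at 37 C. Viability measured as ATP luminescence with CellTiter-Glo after 30 min at room temperature.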

A short description of assay [15]: qHTS assay to identify small molecule agonists of the sonic hedgehog signaling (Shh) pathway - cell viability counter screen (AID 1259366). Note: nearly all actives have a fitted effect of over 50% in size. In a few lines:
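NIH/3T3-derived Gli1-Luc reporter cells, 2,000 per well, received compound after 4 h and were treated about 23 h at 37C. Viability measured in the same wells by CellTiter-Fluor fluorescence after 1 h.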

Assay [16] in a line: qHTS assay to identify small molecule antagonists of the sonic hedgehog signaling (Shh) pathway - cell viability counter screen (AID 1259367). Note: nearly all actives have a fitted effect of over 55% in size. In a few lines: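 Using CellTiter-Fluor, viability of Gli1-Luc reporter 3T3 cells is read by fluorescence in the wells used for the Shh luciferase assay. Treatment lasts 23 hr with conditioned medium, then reagent 1 hr at 37C.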
Assay [17] can be described thus: qHTS assay to identify small molecule HDAC inhibitors (AID 1259364). Note: nearly all actives have a fitted effect of over 45% in size. Note: potency is the fitted concentration of half-maximal effect. A digest of the protocol: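 Homogeneous cell-based luminescent assay of endogenous class I/II HDAC activity; HCT-116 cells, 2 h compound exposure, 30 min HDAC-Glo development at RT.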
The target in assay [18] is Androgen receptor (Homo sapiens) (UniProt P10275). In words: qHTS assay to identify small molecule antagonists of the androgen receptor (AR) signaling pathway using the MDA cell line in the presence of 0.5 nM R1881 (AID 1259243). Note: nearly all actives have a fitted effect of over 50% in size. In a few lines:
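Steps: seed MDA-kb2 cells, incubate 5 hr at 37C; pin-transfer compounds in DMSO; add R1881 to 0.5 nM final; incubate 16 hr; add ONE-Glo, wait 30 min at room temperature; read luminescence.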

Assay [19] is described as follows: qHTS assay to identify small molecule phospholipidosis (PLD) inducers (AID 1259344; active = well fitted curve in the direction sought with a large enough effect; an effect the other way counts as inactive or inconclusive). In a few lines:
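Fluorescent phospholipid staining (LipidTOX Red) measured by automated microscopy in fixed HepG2 cells after 24 h treatment; nuclei counterstained with Hoechst 33342; amiodarone as reference inducer.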

A number with no mark means an inactive call. Inconclusive results are not listed. Calls of active or inactive are those of the source. Unless noted, calls come from the whole dose curve; as a rule, active = well fitted curve in the direction sought with a large enough effect in the repeat runs; inconclusive = weak or mixed curves; inactive = no such curve, though single readings can be large; an effect the other way counts as inactive or inconclusive.

Consider eight compounds from PubChem BioAssay (Tox21).

Estrogen receptor (Homo sapiens), sequence (P03372 whole entry, looked up): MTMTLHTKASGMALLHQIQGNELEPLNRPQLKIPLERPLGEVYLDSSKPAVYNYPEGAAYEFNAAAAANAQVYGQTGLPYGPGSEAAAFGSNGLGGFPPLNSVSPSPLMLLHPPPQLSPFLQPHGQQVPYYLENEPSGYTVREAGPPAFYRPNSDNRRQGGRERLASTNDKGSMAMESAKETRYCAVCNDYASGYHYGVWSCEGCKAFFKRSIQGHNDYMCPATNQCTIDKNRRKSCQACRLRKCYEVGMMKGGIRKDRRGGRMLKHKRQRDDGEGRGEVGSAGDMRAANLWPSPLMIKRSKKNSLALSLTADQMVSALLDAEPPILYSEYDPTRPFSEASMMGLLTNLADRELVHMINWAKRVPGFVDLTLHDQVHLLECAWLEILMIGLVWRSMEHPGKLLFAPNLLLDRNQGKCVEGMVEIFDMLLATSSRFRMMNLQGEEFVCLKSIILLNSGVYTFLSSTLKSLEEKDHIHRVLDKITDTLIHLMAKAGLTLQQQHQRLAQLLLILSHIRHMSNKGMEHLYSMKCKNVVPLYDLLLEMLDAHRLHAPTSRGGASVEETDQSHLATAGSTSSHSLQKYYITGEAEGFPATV
Androgen receptor (Homo sapiens), sequence (P10275 whole entry, looked up): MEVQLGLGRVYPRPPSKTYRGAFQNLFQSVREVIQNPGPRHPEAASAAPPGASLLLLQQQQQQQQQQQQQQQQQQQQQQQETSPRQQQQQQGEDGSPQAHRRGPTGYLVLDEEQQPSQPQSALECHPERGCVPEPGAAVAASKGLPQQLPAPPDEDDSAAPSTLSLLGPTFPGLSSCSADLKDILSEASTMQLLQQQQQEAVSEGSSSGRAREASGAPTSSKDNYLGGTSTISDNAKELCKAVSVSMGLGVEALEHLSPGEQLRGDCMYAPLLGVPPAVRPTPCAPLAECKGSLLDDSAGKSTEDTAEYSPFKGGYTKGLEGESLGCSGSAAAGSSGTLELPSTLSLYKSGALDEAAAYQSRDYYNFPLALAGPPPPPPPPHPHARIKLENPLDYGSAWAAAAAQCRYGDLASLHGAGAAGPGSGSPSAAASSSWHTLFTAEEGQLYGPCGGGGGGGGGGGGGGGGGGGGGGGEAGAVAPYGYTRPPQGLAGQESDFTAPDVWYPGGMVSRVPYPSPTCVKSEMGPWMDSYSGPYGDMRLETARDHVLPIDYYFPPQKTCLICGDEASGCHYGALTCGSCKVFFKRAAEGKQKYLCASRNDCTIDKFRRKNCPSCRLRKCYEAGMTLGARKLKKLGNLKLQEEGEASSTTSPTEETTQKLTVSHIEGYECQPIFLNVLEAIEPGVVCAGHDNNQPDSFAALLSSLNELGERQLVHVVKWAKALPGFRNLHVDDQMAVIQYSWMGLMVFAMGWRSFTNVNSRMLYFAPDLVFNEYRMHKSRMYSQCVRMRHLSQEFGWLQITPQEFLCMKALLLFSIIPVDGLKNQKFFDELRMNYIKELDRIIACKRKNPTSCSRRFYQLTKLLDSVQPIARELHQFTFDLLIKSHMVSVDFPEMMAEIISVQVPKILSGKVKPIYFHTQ

With `CCOCCC(=O)OCC`, the Potency entry in [1], in assay [2], in assay [3], in [4], in [5] and in [6] was “inactive” in each case. Besides, the Potency result in assay [7], in assay [8], in [9], in [10], in assay [11] and in assay [12] was “inactive” in each case. Also, the Potency result in assay [13], in assay [14], in assay [15] and in [16] was “inactive” in each case.

Consider `CC(C)N(C)C`, for which the Potency entry in [1], in [2], in assay [3], in assay [4], in assay [5] and in assay [6] was “inactive” throughout. For the same compound, the Potency result in [7], in [8], in assay [9], in assay [10], in [11] and in assay [12] was “inactive” in each case. The Potency result in [13], in assay [17], in [14] and in assay [15] was “inactive” throughout.

Regarding `CC(C)(C)C1(CCc2ccc(Cl)cc2)CO1` (stereo unspecified), the Potency result in [1], in assay [3], in [4], in assay [5], in assay [6] and in [7] was “inactive” in each case. The Potency result in assay [8], in assay [9], in assay [10], in assay [11], in assay [12] and in assay [13] was “inactive” throughout. In addition, the Potency entry in assay [17], in [14] and in assay [15] was “inactive” in each case. Further, the Potency in assay [2] is 21.9 µM (active).

In the case of `O=C1NC(=O)c2cccc3cccc1c23`, the Potency entry in assay [1], in assay [2], in [3], in assay [4], in [5] and in assay [6] was “inactive” throughout. Also, the Potency entry in [8], in assay [9], in assay [10], in assay [11], in [12] and in assay [13] was “inactive” throughout. Further, the Potency result in [14], in assay [15] and in [16] was “inactive” in each case.

As for `C[C@H](CS)C(=O)N1CCC[C@H]1C(=O)O`, the Potency result in assay [1], in assay [2], in assay [3], in [4], in assay [5] and in [6] was “inactive” throughout. Moreover, the Potency entry in assay [7], in assay [8], in [9], in assay [10], in [11] and in [12] was “inactive” each time. For the same compound, the Potency entry in assay [18], in assay [19], in assay [17], in assay [14], in [15] and in [16] was “inactive” throughout.

Turning to `Nc1c(Cl)cc(Cl)cc1[N+](=O)[O-]`, the Potency result in [1], in assay [2], in assay [3], in [4], in [5] and in assay [6] was “inactive” throughout. For the same compound, the Potency entry in [7], in [8], in assay [9], in assay [10], in assay [11] and in assay [12] was “inactive” throughout. Further, the Potency entry in assay [13], in [17], in [14], in assay [15] and in assay [16] was “inactive” throughout.

With `Nc1ccc(NC(=O)c2ccc(N)cc2)cc1`, the Potency entry in assay [1], in assay [2], in assay [3], in [4], in [5] and in assay [6] was “inactive” throughout. Also, the Potency entry in [8], in assay [9], in assay [10], in assay [11], in [12] and in assay [18] was “inactive” throughout. Also, the Potency result in [14], in [15] and in [16] was “inactive” throughout. The Potency in assay [17] was 27.3 µM (active).

Turning to `CC(C)(C)S`, the Potency result in [1], in assay [2], in assay [3], in assay [4], in assay [5] and in assay [6] was “inactive” each time. The Potency entry in assay [7], in assay [8], in assay [9], in [10], in [11] and in assay [12] was “inactive” throughout. Moreover, the Potency entry in assay [13], in assay [17], in assay [14], in assay [15] and in [16] was “inactive” throughout.
